UGM FP inh = inhibitors of M. tuberculosis UDP-galactopyranose mutase | P9WIQ1 | inhibition, % at 10 µM | AID 504406 | purified UGM, fluorescence polarization probe displacement | 320,000 compounds, 0.06% hits; in the data active = inhibition above about 10%, passing the limit was not always enough
Rv3671c protease = Rv3671c (M. tuberculosis) protease inhibition; inhibition, % at 5.96 µM; 320,000 compounds, 0.048% hits; AID 2606; in the data active = inhibition above about 38%;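 also: extracellular domain of Rv3671c used as enzyme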
Target sequence (P9WHR9 whole entry, looked up, the tested form may be a part): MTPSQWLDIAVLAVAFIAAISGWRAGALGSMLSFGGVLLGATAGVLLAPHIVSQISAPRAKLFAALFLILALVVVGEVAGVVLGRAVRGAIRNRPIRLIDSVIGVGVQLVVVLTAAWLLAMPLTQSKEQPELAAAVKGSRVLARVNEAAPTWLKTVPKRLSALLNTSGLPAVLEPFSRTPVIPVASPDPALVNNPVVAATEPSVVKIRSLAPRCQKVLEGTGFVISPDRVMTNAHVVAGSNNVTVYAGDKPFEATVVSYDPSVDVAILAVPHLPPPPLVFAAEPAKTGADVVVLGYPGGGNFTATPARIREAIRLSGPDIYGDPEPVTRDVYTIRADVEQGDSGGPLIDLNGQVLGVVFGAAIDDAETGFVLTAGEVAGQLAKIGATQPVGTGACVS
GDH-TPI counter-1 = inhibits GDH-TPI coupling enzymes, artifact for Mtb FBA screen. inhibition, % at 4.8 µM. 360,000 compounds, 1.2% hits. GDH-TPI coupled enzyme counterscreen, NADH absorbance; in the data active = inhibition above about 30%
FadD28 FP inh = inhibitors of Mycobacterium tuberculosis FadD28 bisubstrate binding. FadD28 bisubstrate probe binding, fluorescence polarization. inhibition, % at 12.5 µM. 360,000 compounds, 0.22% hits. AID 588549; in the data active = inhibition above about 8.5%, passing the limit was not always enough
FBA Mtb inh = inhibits M. tuberculosis FBA enzyme; P9WQA3; purified M. tuberculosis FBA, fluorescence read-out; inhibition, % at 1 µM; 360,000 compounds, 2.3% hits; AID 588726
Mtb hypoxia rep = reduces hypoxia-regulated biosensor signal in M. tuberculosis | M. tuberculosis hypoxia-regulated fluorescent reporter, fluorescence | fluorescence inhibition, % (concentration not given with the values) | 300,000 compounds, 0.1% hits; in the data active = fluorescence inhibition mostly above about 23%, no sharp cut-off; inactive = mostly below about 17%
Mtb FBA confirm = confirmation of M. tuberculosis fructose-bisphosphate aldolase inhibitors; shares compounds with FBA Mtb inh; purified M. tuberculosis FBA, fluorescence read-out; inhibition, % at 1 µM; 5,600 compounds, 78% hits; AID 651616
GDH-TPI counter-2 = counter-screen for M. tuberculosis FBA inhibitors: GDH-TPI coupled enzyme inhibition. shares compounds with FBA Mtb inh. 5,600 compounds, 81% hits. GDH-TPI coupled enzyme counterscreen, fluorescence. inhibition, % at 1 µM; in the data active = inhibition above about 10%
GDH-TPI dose = counter-screen for M. tuberculosis FBA inhibitors: GDH-TPI dose response; shares compounds with FBA Mtb inh; GDH-TPI coupled enzyme assay, fluorescence, artifact counterscreen; IC50, µM; 170 compounds, 79% hits; call rule not given here
A number is an active result. The list is not random: actives were taken first. Their share in the collection is about 3.5%. Rule as the data show it, unless noted: active = inhibition above about 27%; inactive = the rest.

`NC(=O)c1nsc(C(=O)N(c2ccccc2)C(C(=O)NCc2ccc(F)cc2)c2ccc(O)cc2)c1N` (centres undefined) gave UGM FP inh inactive, Rv3671c protease inactive, GDH-TPI counter-1 inactive, FadD28 FP inh inactive, FBA Mtb inh 36.7, Mtb hypoxia rep inactive, Mtb FBA confirm inactive and GDH-TPI counter-2 inactive.
For COc1ccc(C=NNC(=O)Cc2cccs2)cc1 the results were Mtb hypoxia rep inactive.
`CC(C)Cc1[nH]c(=O)c(C#N)c2c1CCC2` gave UGM FP inh inactive, Rv3671c protease inactive, GDH-TPI counter-1 inactive, FadD28 FP inh inactive, FBA Mtb inh 52.2, Mtb FBA confirm active and GDH-TPI counter-2 168.6.
Screening O=C(O)c1cccc2cc(-c3ccccc3)oc(=O)c12 returned UGM FP inh inactive, Rv3671c protease inactive, GDH-TPI counter-1 inactive, FBA Mtb inh inactive and Mtb hypoxia rep inactive.
Screening Cc1ccc(NC(=O)Cn2nc(C)c([N+](=O)[O-])c2C)cc1C returned UGM FP inh inactive, Rv3671c protease inactive, GDH-TPI counter-1 inactive, FadD28 FP inh inactive, FBA Mtb inh 36.5, Mtb hypoxia rep inactive, Mtb FBA confirm inactive and GDH-TPI counter-2 inactive.
For COc1ccc(C=NNC(=O)c2ccc3c(c2)NC(=O)C(C)(C)O3)cc1OC the results were Mtb hypoxia rep inactive.
`CN(C)CCNC(=O)c1cccc(-c2cccc3nncn23)c1` gave GDH-TPI counter-1 inactive, FadD28 FP inh inactive, FBA Mtb inh 71, Mtb FBA confirm 134 and GDH-TPI counter-2 88.
For Clc1ccc(CNc2ccccn2)cc1 the results were UGM FP inh inactive, Rv3671c protease inactive, GDH-TPI counter-1 inactive, FadD28 FP inh inactive, FBA Mtb inh inactive and Mtb hypoxia rep inactive.
Cn1c(=O)c2cc(NC(=O)NCCc3cccs3)ccc2n1-c1ccc(C(C)(C)C)cc1 was read as GDH-TPI counter-1 inactive, FadD28 FP inh inactive and FBA Mtb inh inactive.
`Cc1cc2oc(=O)cc(CN3CCOCC3)c2cc1Cl` gave UGM FP inh inactive, Rv3671c protease inactive, GDH-TPI counter-1 inactive, FadD28 FP inh inactive, FBA Mtb inh inactive and Mtb hypoxia rep inactive.
For CC(Oc1ccc2c(c1)c1ccnc3c4ccccc4c(=O)n2c13)C(=O)NCCN1CCOCC1 (centres undefined) the results were UGM FP inh inactive, Rv3671c protease inactive, GDH-TPI counter-1 inactive, FadD28 FP inh inactive, FBA Mtb inh 44, Mtb FBA confirm 136 and GDH-TPI counter-2 117.
CC1CN(C(C)CO)C(=O)c2cccc(NC(=O)CCC(F)(F)F)c2OC1CN(C)S(=O)(=O)c1cccs1 (centres undefined) was read as Mtb hypoxia rep inactive.
For O=C1c2ccccc2NC(c2cccc(F)c2)N1Cc1ccco1 (centres undefined) the results were UGM FP inh inactive, Rv3671c protease inactive, GDH-TPI counter-1 inactive, FadD28 FP inh inactive, FBA Mtb inh 60, Mtb hypoxia rep inactive, Mtb FBA confirm 74 and GDH-TPI counter-2 59.
Screening O=C(NCC1CCCO1)C1CCC(N2C(=O)c3ccccc3C2=O)CC1 (centres undefined) returned UGM FP inh inactive, Rv3671c protease inactive, GDH-TPI counter-1 inactive, FadD28 FP inh inactive, FBA Mtb inh inactive and Mtb hypoxia rep inactive.
For CCCNC(=O)c1c(N)n(CC2CCCO2)c2nc3ccccc3nc12 (centres undefined) the results were UGM FP inh inactive, Rv3671c protease inactive, GDH-TPI counter-1 inactive, FadD28 FP inh inactive, FBA Mtb inh 98.9, Mtb hypoxia rep inactive, Mtb FBA confirm 100.8 and GDH-TPI counter-2 78.6.
For C#CCOCCOCCOCCNc1nc(N2CCOCC2)nc(N2CCN(C(=O)C(Cc3cc4ccccc4[nH]3)n3cc(C(N)C(C)CC)nn3)CC2)n1 (centres undefined) the results were Mtb hypoxia rep inactive.
`Cc1ccc(C(=O)NC(=Cc2ccco2)C(=O)NCCc2c[nH]c3ccccc23)cc1C` gave Mtb hypoxia rep inactive.
For CCc1nnc(NC(=O)CSc2nc(C)c3c(c2C#N)CCCC3)s1 the results were UGM FP inh inactive, Rv3671c protease inactive, GDH-TPI counter-1 inactive, FadD28 FP inh inactive, FBA Mtb inh 56, Mtb hypoxia rep inactive, Mtb FBA confirm inactive and GDH-TPI counter-2 inactive.
`CC(C)Cc1cc(-c2ccco2)c(C#N)c(N)n1` gave UGM FP inh inactive, Rv3671c protease inactive, GDH-TPI counter-1 inactive, FadD28 FP inh inactive, FBA Mtb inh 54, Mtb FBA confirm 169 and GDH-TPI counter-2 145.
Screening Cc1cc(=O)oc2cc(OCC(=O)NN=Cc3cc([N+](=O)[O-])ccc3O)ccc12 returned Mtb hypoxia rep inactive.
`COc1ccc(-c2cc3cc(OC)c(OC)cc3c(C)n2)cc1` gave UGM FP inh inactive, Rv3671c protease inactive, GDH-TPI counter-1 inactive, FadD28 FP inh inactive, FBA Mtb inh 47.0, Mtb hypoxia rep inactive, Mtb FBA confirm 73.2 and GDH-TPI counter-2 55.0.
Screening CC1CC(C)CN(C(=O)Cn2c(SCC(=O)N3CCc4ccccc4C3)nc3ccccc32)C1 (centres undefined) returned UGM FP inh inactive, Rv3671c protease inactive, GDH-TPI counter-1 inactive, FadD28 FP inh inactive, FBA Mtb inh 48, Mtb FBA confirm 69 and GDH-TPI counter-2 49.
`COC(=O)C1=C(c2cc3ccccc3o2)CC2CCC1N2C(=O)NCc1ccco1` (centres undefined) gave Mtb hypoxia rep inactive.
Screening O=C(COc1ccc2ccc(=O)oc2c1)NC1CCCCC1 returned UGM FP inh inactive, Rv3671c protease inactive, GDH-TPI counter-1 32, FadD28 FP inh inactive, FBA Mtb inh 32, Mtb hypoxia rep inactive, Mtb FBA confirm 105 and GDH-TPI counter-2 74.
For O=C1C=C(c2cccc(CO)c2)CC(c2ccc3c(c2)OCO3)C1 (centres undefined) the results were Mtb hypoxia rep inactive.
For CCCN(CC(=O)Nc1ccccc1C)C(=O)c1ccc(-c2ccc(C(C)=O)cc2)o1 the results were UGM FP inh inactive, Rv3671c protease inactive, GDH-TPI counter-1 31, FadD28 FP inh inactive, FBA Mtb inh 73, Mtb hypoxia rep inactive, Mtb FBA confirm inactive and GDH-TPI counter-2 inactive.
Screening COc1ccc2[nH]c(C(=O)O)c(CCNC(C)=O)c2c1 returned UGM FP inh inactive, Rv3671c protease inactive, GDH-TPI counter-1 inactive, FadD28 FP inh inactive, FBA Mtb inh 49.4, Mtb hypoxia rep inactive, Mtb FBA confirm 125.2 and GDH-TPI counter-2 106.4.
Screening O=[N+]([O-])c1ccc(OCCOc2ccccc2C=Nn2cnnc2)cc1 returned Mtb hypoxia rep inactive.
